Experimental data as given in PubChem BioAssay (NCI).
Compounds without any hit were thinned out: in the full panel of roughly 83,000, 20% have a hit.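 Results are percent growth after 48 hours of single-concentration exposure. 100 means growth as in untreated cells, lower positive values show inhibition; negative values down to -100 show cell death.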 Values without a mark were called inactive. Active and inactive are the calls of the source. How the source made its calls: active means growth percent below 10; inactive means the rest.

Experiments:
Experiment in all cases: NCI-60 one-dose screen, 48 h (100 = growth as untreated, 0 = no growth, -100 = all killed)
Conditions in all cases: 10 µM
[1] = system: T-47D breast
[2] = system: BT-549 breast
[3] = system: MDA-MB-435 melanoma
[4] = system: SW-620 colon
[5] = system: MCF7 breast
[6] = system: HCT-116 colon
[7] = system: HCC-2998 colon
[8] = system: KM12 colon

## CCn1c(SCCc2ccccc2)nnc1-c1nn(-c2ccc(Cl)cc2Cl)c(-c2ccc(Cl)cc2)c1C
[1]
  growth: 42.2%
[2]
  growth: 93.4%
[3]
  growth: 83.2%
[4]
  growth: 83.3%
[5]
  growth: 58.7%
[6]
  growth: 39.1%
[7]
  growth: 110%
[8]
  growth: 69.5%

## O=S(=O)(O)c1cccc(Nc2ccc3ccccc3c2)c1
[1]
  growth: 89.9%
[2]
  growth: 98.4%
[3]
  growth: 106%
[4]
  growth: 93.2%
[5]
  growth: 99.5%
[6]
  growth: 90.5%
[7]
  growth: 104%
[8]
  growth: 90.6%

## O=C(CCCCCCC(=O)Nc1ccccc1)NO
[1]
  growth: -12.6% (active)
[2]
  growth: 53.9%
[3]
  growth: -22% (active)
[4]
  growth: -25.7% (active)
[5]
  growth: 9.87% (active)
[6]
  growth: 4.45% (active)
[7]
  growth: 0.434% (active)
[8]
  growth: 14.4%

## NS(=O)(=O)c1ccc(Br)cc1
[1]
  growth: 84.7%
[2]
  growth: 87.6%
[3]
  growth: 105%
[4]
  growth: 112%
[5]
  growth: 94%
[6]
  growth: 81.4%
[7]
  growth: 108%
[8]
  growth: 99.5%

## S=c1cnc2ccccc2[nH]1
[1]
  growth: 81.9%
[2]
  growth: 103%
[3]
  growth: 101%
[4]
  growth: 91%
[5]
  growth: 72.9%
[6]
  growth: 88.3%
[7]
  growth: 67.6%
[8]
  growth: 93.9%

## Cc1c(C(N)=O)sc2c1c(=O)n(Cc1ccccc1)c1nnc(-c3ccc(Br)cc3)n21
[1]
  growth: 20.9%
[2]
  growth: 22.6%
[3]
  growth: 39%
[4]
  growth: 33.1%
[5]
  growth: 21.5%
[6]
  growth: 12.4%
[7]
  growth: 25%
[8]
  growth: 25.6%

## CCOC(=O)c1sc2ncnc(Nc3ccc(NC(=O)Nc4ccc(Cl)cc4)cc3)c2c1C
[1]
  growth: 45.4%
[2]
  growth: 61.8%
[3]
  growth: 59.4%
[4]
  growth: 63.7%
[5]
  growth: 52.1%
[6]
  growth: 17%
[7]
  growth: 90.3%
[8]
  growth: 55.3%

## COc1ccc(C(=O)CC(CC(=O)c2ccc(OC)cc2)c2c(C)nn(-c3ccccc3)c2Cl)cc1
[1]
  growth: 109%
[2]
  growth: 92%
[3]
  growth: 91.9%
[4]
  growth: 102%
[5]
  growth: 95.4%
[6]
  growth: 88.9%
[7]
  growth: 109%
[8]
  growth: 98%

## Cc1ccc(N=Nc2ccccc2)cc1
[1]
  growth: 88.2%
[2]
  growth: 90%
[3]
  growth: 101%
[4]
  growth: 102%
[5]
  growth: 98.3%
[6]
  growth: 78.4%
[7]
  growth: 103%
[8]
  growth: 93.8%

## O=C(Nc1nc(-c2ccccc2)nc2c1sc(=S)n2-c1ccccc1)C(F)(F)F
[1]
  growth: 71.1%
[2]
  growth: 98.9%
[3]
  growth: 99.8%
[4]
  growth: 103%
[5]
  growth: 87%
[6]
  growth: 78.8%
[7]
  growth: 123%
[8]
  growth: 91.3%

## CC(=O)Nc1ccc(S(=O)(=O)c2ccnc3cc(Cl)ccc23)cc1
[1]
  growth: 72.5%
[2]
  growth: 94.9%
[3]
  growth: 73.9%
[4]
  growth: 81.8%
[5]
  growth: 57.8%
[6]
  growth: 78.7%
[7]
  growth: 100%
[8]
  growth: 90.1%

## O=C1OC(C(Cl)(Cl)Cl)OC1C(Cl)(Cl)Cl (stereo not given)
[1]
  growth: 122%
[2]
  growth: 109%
[3]
  growth: 94.7%
[4]
  growth: 125%
[5]
  growth: 114%
[6]
  growth: 105%
[7]
  growth: 111%
[8]
  growth: 101%

## NS(=O)(=O)Oc1ccc(NC(=O)C2CCCCCC2)cc1
[1]
  growth: 90.7%
[2]
  growth: 104%
[3]
  growth: 106%
[4]
  growth: 106%
[5]
  growth: 97.7%
[6]
  growth: 105%
[7]
  growth: 101%
[8]
  growth: 101%

## CNC(=O)c1cn2c3c(c(N4CCN(C)CC4)c(F)cc3c1=O)OC[C@@H]2C
[1]
  growth: 98.9%
[2]
  growth: 104%
[3]
  growth: 104%
[4]
  growth: 99.9%
[5]
  growth: 95.8%
[6]
  growth: 104%
[7]
  growth: 108%
[8]
  growth: 100%

## CCOc1ccccc1/C=N/N1CCCCCC1
[1]
  growth: 99.1%
[2]
  growth: 103%
[3]
  growth: 114%
[4]
  growth: 96.1%
[5]
  growth: 79.2%
[6]
  growth: 100%
[7]
  growth: 93.5%
[8]
  growth: 106%

## CN1C(=O)C2(Nc3cc(Cl)ccc3S2)c2cc(Cl)ccc21 (stereo not given)
[1]
  growth: 71.6%
[2]
  growth: 80.1%
[3]
  growth: 98.4%
[4]
  growth: 94%
[5]
  growth: 75.4%
[6]
  growth: 82.9%
[7]
  growth: 93.5%
[8]
  growth: 99%

## CN(C)CCOc1ccc(-c2nc3sccn3c2-c2ccnc(S(C)(=O)=O)n2)cc1
[1]
  growth: 110%
[2]
  growth: 118%
[3]
  growth: 107%
[4]
  growth: 104%
[5]
  growth: 90.2%
[6]
  growth: 98.1%
[7]
  growth: 111%
[8]
  growth: 113%

## C=CCn1c(SCC(=O)Nc2ccc(C(=O)/C=C/c3ccc(Cl)cc3)cc2)nnc1-c1cc(-c2ccccc2)nc2ccccc12
[1]
  growth: 84.6%
[2]
  growth: 64.2%
[3]
  growth: 77.9%
[4]
  growth: 5.4% (active)
[5]
  growth: 12.2%
[6]
  growth: -22.9% (active)
[7]
  growth: 87.4%
[8]
  growth: 76.5%

## COc1cc2cc(Oc3ccc(NC(=O)c4cccc(C(F)(F)F)c4)cc3)c(C)nc2cc1OC
[1]
  growth: 91.6%
[2]
  growth: 16.3%
[3]
  growth: 24.5%
[4]
  growth: 54.8%
[5]
  growth: 31%
[6]
  growth: 18.1%
[7]
  growth: 62.3%
[8]
  growth: 25.8%

## CCN(CC)c1ccc(/C=C2\SC(=O)C(Nc3nnc(-c4cccnc4SCc4ccccc4)o3)C2=O)cc1 (stereo not given)
[1]
  growth: 50.3%
[2]
  growth: 59.3%
[3]
  growth: -24.6% (active)
[4]
  growth: 22.7%
[5]
  growth: 14.3%
[6]
  growth: 5.84% (active)
[7]
  growth: 4.15% (active)
[8]
  growth: 10.3%

## COc1ccc(Nc2cnc3cc(NS(=O)(=O)c4ccc(C)cc4)ccc3n2)cc1
[1]
  growth: 94.4%
[2]
  growth: 98.1%
[3]
  growth: 4.57% (active)
[4]
  growth: 59.9%
[5]
  growth: 61.6%
[6]
  growth: 79.6%
[7]
  growth: 93.6%
[8]
  growth: 71.3%

## CC(=O)[C@H]1CC[C@]2(C)[C@@H]1CC[C@@H]1[C@@]3(C)CC(CCC#N)(CCC#N)C(=O)C(C)(C)[C@@H]3CC[C@]12C
[1]
  growth: 91.2%
[2]
  growth: 103%
[3]
  growth: 92.4%
[4]
  growth: 88.8%
[5]
  growth: 90.1%
[6]
  growth: 96%
[7]
  growth: 100%
[8]
  growth: 94.5%

## CCOC(=O)c1cc(C(=O)c2ccc(OC)c(OC)c2)n2ccncc12
[1]
  growth: 78.8%
[2]
  growth: 84.5%
[3]
  growth: 104%
[4]
  growth: 100%
[5]
  growth: 79.6%
[6]
  growth: 93.3%
[7]
  growth: 101%
[8]
  growth: 101%

## COc1ccc(-c2nc(-c3nc4ccc(C)cc4[nH]3)cc3c2[nH]c2ccccc23)cc1
[1]
  growth: 32.7%
[2]
  growth: 71.7%
[3]
  growth: 46%
[4]
  growth: 81.4%
[5]
  growth: 36.1%
[6]
  growth: 19.3%
[7]
  growth: 48.9%
[8]
  growth: 21%

## Cc1c2c[n+](C(C)C)ccc2c(C)c2c1[nH]c1ccccc12
[1]
  growth: -13.7% (active)
[2]
  growth: 2.83% (active)
[3]
  growth: 15.9%
[4]
  growth: 22%
[5]
  growth: 3.87% (active)
[6]
  growth: 20.1%
[7]
  growth: 18.8%
[8]
  growth: 8.68% (active)

## Cc1nc2n(c(=O)c1CCN1CCC(c3noc4cc(F)ccc34)CC1)CCC[C@@H]2O
[1]
  growth: 84.1%
[2]
  growth: 99.4%
[3]
  growth: 98.8%
[4]
  growth: 101%
[5]
  growth: 84.7%
[6]
  growth: 99.5%
[7]
  growth: 109%
[8]
  growth: 99.9%

## COc1ccc(-c2n[nH]nc2-c2cc(OC)c3c(c2OC)OCO3)cc1
[1]
  growth: 27.9%
[2]
  growth: 16.8%
[3]
  growth: -12.3% (active)
[4]
  growth: 19.4%
[5]
  growth: 27.7%
[6]
  growth: 25.6%
[7]
  growth: 39.6%
[8]
  growth: 31.9%

## COc1cc2cc(Oc3ccc(NC(=O)Nc4ccc(Cl)c(C(F)(F)F)c4)cc3)c(C)nc2cc1OC
[1]
  growth: 21.4%
[2]
  growth: -38.7% (active)
[3]
  growth: -25.7% (active)
[4]
  growth: 7.51% (active)
[5]
  growth: 2.59% (active)
[6]
  growth: -87.3% (active)
[7]
  growth: -13.1% (active)
[8]
  growth: -16.4% (active)

## COc1cc2cc(Oc3ccc(NC(=O)c4ccccc4)cc3)c(C)nc2cc1OC
[1]
  growth: 79.8%
[2]
  growth: 82.3%
[3]
  growth: 104%
[4]
  growth: 109%
[5]
  growth: 78.7%
[6]
  growth: 87.1%
[7]
  growth: 125%
[8]
  growth: 94.5%

## CCOC(=O)C1=CSC2=NC3=C(CCC/C3=C\c3ccc(Cl)cc3)C(c3ccc(Cl)cc3)N12 (stereo not given)
[1]
  growth: 77.4%
[2]
  growth: 98.4%
[3]
  growth: 79.1%
[4]
  growth: 100%
[5]
  growth: 31.3%
[6]
  growth: 49.7%
[7]
  growth: 101%
[8]
  growth: 66.7%
